# TEAD-YAP inh: TEAD-YAP interaction inhibition; HEK-TIYL cells, TEAD-Gal4/YAP UAS-luciferase luminescence; inhibition, % at 9.12 µM; actives 1.4% (n = 640,000); AID 1259422; in the data active = inhibition above about 32%;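 note: 0% = median of test compound wells and 100% = reference inhibitor wells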
# GPR151 activ: activates the human receptor GPR151 | activation, % at 11.2 µM | AID 1508602 | PathHunter beta-arrestin GPR151 cells, luminescence | actives 1% (n = 650,000); in the data active = activation above about 4.9%;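 note: 0% = median of compound wells and 100% = cells with positive control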
# FBW7 activator: activators of human E3 ligase FBW7; AID 1259310; actives 0.13% (n = 650,000); normalized activity (activation), % at 26.1 µM; Q969H0; AlphaScreen FBW7–phospho-cyclin E peptide binding, activator screen; in the data active = normalized activity above about 1.9%;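 note: purified mutant Fbw7 with reduced substrate affinity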
# MITF inh: human MITF inhibition, primary screen | O75030 | AlphaScreen MITF homodimerization, bead proximity signal | inhibition, % at 2.6 µM | actives 0.91% (n = 650,000) | AID 1259374; in the data active = inhibition above about 50%;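 note: 0% = vehicle wells with protein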
# Target sequence (O75030 whole entry, looked up): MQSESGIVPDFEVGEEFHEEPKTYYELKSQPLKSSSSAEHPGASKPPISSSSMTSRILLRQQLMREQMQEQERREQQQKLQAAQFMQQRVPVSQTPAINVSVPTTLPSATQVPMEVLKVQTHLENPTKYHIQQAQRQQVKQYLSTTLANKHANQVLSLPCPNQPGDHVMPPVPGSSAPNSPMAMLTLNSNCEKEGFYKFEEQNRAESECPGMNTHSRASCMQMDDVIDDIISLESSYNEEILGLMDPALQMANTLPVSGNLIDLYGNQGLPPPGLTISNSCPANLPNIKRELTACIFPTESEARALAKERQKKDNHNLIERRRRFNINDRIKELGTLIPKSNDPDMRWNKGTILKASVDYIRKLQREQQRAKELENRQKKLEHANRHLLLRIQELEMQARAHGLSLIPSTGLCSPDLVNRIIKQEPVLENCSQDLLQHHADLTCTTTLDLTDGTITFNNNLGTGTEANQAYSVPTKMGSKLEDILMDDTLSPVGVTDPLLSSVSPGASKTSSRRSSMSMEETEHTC
# MITF confirm: confirmation of human MITF inhibitors. AlphaScreen MITF homodimerization, biotin/His-MITF beads. inhibition, % at 2.6 µM. shares compounds with MITF inh. actives 16% (n = 4,700);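 active = inhibition above a cutoff derived from the DMSO control wells, cut at about 28% in these data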;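 note: 0% = MITF dimer wells with DMSO only; inhibitors lower the bead chemiluminescence by keeping MITF from dimerizing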
# AlphaScreen DR: counter-screen: compounds optically interfering with AlphaScreen | AlphaScreen optical interference counterscreen, cell-free | actives 6% (n = 480) | shares compounds with MITF inh | IC50, µM; call rule not given here
# AlphaScreen intf2: counter-screen: compounds optically interfering with AlphaScreen; shares compounds with MITF inh; LysRS AlphaScreen counterscreen, signal interference, triplicate; inhibition, % at 2.6 µM; actives 7.6% (n = 4,700);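 active = inhibition above a cutoff derived from the DMSO control wells, cut at about 30% in these data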
# * = called active by the depositor; . = not tested or not shown; ! = not confirmed by another sample. Sampled rows, rich in hits. Any-hit rate of the full collection: about 3.5%.
SMILES,TEAD-YAP inh,GPR151 activ,FBW7 activator,MITF inh,MITF confirm,AlphaScreen intf2,others
COc1ccc(NC(=O)c2sc3nc4cc(C)ccc4cc3c2N)cc1OC,1,0,0,11,.,.,
Cc1[nH]n(-c2ncc(C(=O)O)c(=O)[nH]2)c(=O)c1Cc1ccccc1,0,1,0,83*,64*,95*,
C=C/C=C(\C(C)=C(C)C)N(C(C)=O)C1=NCCCS1,3,1,0,65*,12,11,
CCCCOc1ccc(/C=C(/C#N)C(=O)OCC)cc1,8,0,1,16,.,.,
COc1ccc(CN2CCN(C(=O)c3c(OC)cccc3OC)CC2)c(OC)c1,2,2,0,12,.,.,
CCC1CCC(c2ccc(C3=N/C(=C/c4ccc(SC)cc4)C(=O)O3)cc2)CC1 (stereo not drawn),6,0,0,-1,.,.,
COc1ccccc1N1CCN(C2CCN(C(=O)c3cccc4ccccc34)CC2)CC1,9,0,0,75*,-1,4,
CC1(C)CC(=O)C2=C(C1)OC(c1ccccc1Cl)C(C#N)=C2N (stereo not drawn),17,0,0,13,.,.,
CC(=O)C(/C=N/NC(=O)c1ccccn1)=C(\C)O,8,3,-2,59*,33*,57*,
COc1ccccc1-c1cnnc(N/N=C/c2ccc(OCC(=O)O)cc2)n1,-9,0,0,13,.,.,
CCOC(=O)COc1ccc2c(C)cc(=O)oc2c1C(C)=O,1,1,0,3,.,.,
Cc1ccc(NS(=O)(=O)c2ccc(NS(=O)(=O)c3ccc4c(c3)OCCO4)cc2)cc1C,4,-2,0,1,.,.,
COCCNC(=S)N(C)c1ccc(O)cc1,-2,2,0,-7,.,.,
O=C(NCCOc1ccccc1)c1ccc(-c2ccc(N3CCOCC3)nc2)s1,-32,-12,0,80*,3,2,
CCOc1cc(/C=C2/NC(=O)N(Cc3ccccc3F)C2=O)ccc1OCC(=O)OC,3,-1,0,4,.,.,
CCc1ccc(N(CC(=O)OC)S(C)(=O)=O)cc1,4,1,1,14,.,.,
CN(CCc1ccccn1)Cc1c[nH]c2ccccc12,-6,-2,0,74*,6,5,
Cc1cc(C)cc(NS(=O)(=O)c2ccc3c(c2)OCC(=O)N3)c1,-12,1,0,-8,.,.,
Cn1c(=O)c2c(SCC(=O)c3ccccc3)nc(-c3ccccc3F)nc2n(C)c1=O,-9,1,0,1,.,.,
Cc1cccc(OCC(O)CN2CCCCC2)c1C (stereo not drawn),7,0,0,11,.,.,
CCC(C)NC(=O)c1ccc(C)cc1C (stereo not drawn),-2,-1,0,-6,.,.,
O=C1CC(c2cccc(Oc3ccccc3)c2)c2ccc3ccccc3c2N1 (stereo not drawn),16,-1,0,9,.,.,
Cc1nnc(SCc2nc3ccccc3[nH]2)n1C,5,0,0,74*,13,16,
CCN1CCN(CCOc2ccc(OCc3ccccc3)cc2)CC1,-32,1,0,69*,9,14,
Cc1cnc(-c2ccc(N3CCOCC3)nc2)nc1NCCCN1CCCC1=O,10,-1,0,7,.,.,
SMILES,TEAD-YAP inh,GPR151 activ,FBW7 activator,MITF inh,MITF confirm,AlphaScreen intf2,others
CCC(C)OC(=O)C1=C(C)NC2=C(C(=O)CC(c3ccccc3)C2)C1c1cc(OC)c(OC)cc1Br (stereo not drawn),0,0,0,63*,14,17,
Brc1ccc(CN2CCN(Cc3cccnc3)CC2)cc1,-4,4,0,84*,1,9,
C[C@@H](O)[C@@H]1NC(=O)[C@H]2CN(C(=O)NC3CCCCC3)CCN2C1=O,1,-1,0,80*,73*,-5,AlphaScreen DR=>6.5
CC(COc1ccc2ccccc2c1)Nc1cc(Cl)ncn1 (stereo not drawn),2,-1,0,17,.,.,
CCN(CC)C(=O)C1CCCN(Cc2cccc(F)c2)C1 (stereo not drawn),2,-1,0,58*,-1,0,
Nc1ccc(O)c(C(=O)O)c1,-4,-2,0,75*!,82*,-5,AlphaScreen DR=>6.5
CCN(CC)Cc1ccc(C(=O)NN)cc1,-8,0,0,15,.,.,
O=C(CSc1nc2ccccc2n1S(=O)(=O)c1ccccc1)NCCc1ccccc1,-9,1,0,-8,.,.,
O=Cc1cc(Cl)ccc1OCCCN1CCN(Cc2ccccc2)CC1,-4,0,0,57*,5,10,
O=C1O[C@H](C(O)CO)C(O)=C1O (stereo partly drawn),0,-1,0,76*!,47*,2,AlphaScreen DR=>6.5
Cc1cccc(Cl)c1OCCOCCNCCO,0,0,0,73*,-4,-8,
O=C(O)c1cccc(-n2cccc2/C=C\[N+](=O)[O-])c1,-8,0,0,63*,59*,6,AlphaScreen DR=>6.5
CCN1CCN(CCCCOc2cccc(C(C)=O)c2)CC1,-7,1,0,59*,10,18,
O=C1c2ccccc2C(=O)N1c1ccc(S(=O)(=O)N(CCO)c2ccccc2)cc1,-3,1,0,-1,.,.,
CCOC(=O)c1ccc(S(=O)(=O)NCCN2CCOCC2)cc1,4,0,0,54*,-5,-6,
C=CCc1ccccc1OCCCNCCOC,2,3,0,59*,1,12,
COc1ccc(C2/C(=C(\O)c3ccccc3)C(=O)C(=O)N2CC(OC)OC)c(OC)c1 (stereo not drawn),-12,-1,0,-4,.,.,
CCOc1ccccc1CN1CCC(N2CCOCC2)CC1,-6,-1,0,50,.,.,
CCOC(=O)c1sc(NC(=O)CN2CCCCC2C)c(C(=O)OCC)c1C (stereo not drawn),0,-1,0,24,.,.,
CC(C)(C)OC(=O)N1CC(Sc2nc3ccccc3[nH]2)CC1C(=O)O (stereo not drawn),12,0,0,-11,.,.,
CCc1nc(NCC(C)C)c2nnn(Cc3ccccc3)c2n1,-3,0,0,61*,-6,-2,
CCN1CCN(CCOc2ccc(I)cc2)CC1,0,0,0,64*,13,16,
COc1ccc(CN2CC[C@H]3[C@H](CCC(=O)N3CCCN3CCCC3=O)C2)cc1,3,-1,0,-3,.,.,
CCCOC(=O)C(C)Nc1n[nH]c(=S)[nH]c1=O (stereo not drawn),-3,0,-1,55*,-1,20,
Cc1ccc(OCCCCn2cncn2)c(I)c1,-30,1,0,-19,.,.,
CCN1CCN(C2CCN(Cc3ccc(OC)c(OC)c3OC)CC2)CC1,3,-1,0,61*,-13,-7,
Fc1ccc(-c2cc(NC3CC3)nc(-c3ccncc3)n2)cc1,14,2,0,4,.,.,
